# Results: PubChem BioAssay AID1745848 (National Center for Advancing Translational Sciences (NCATS), 2022)
# Screen size: about 2,100 compounds; about 940 (45%) were called active. Not shown: some 48% with an inconclusive outcome. Calls follow the shape of the dose curve; as a rule, active = well fitted inhibition curve with a large enough effect; inconclusive = small, poorly fitted or top-dose-only effect; inactive = no such curve, though single readings can be large or run the other way. So high a share suggests a set chosen from earlier hits. The list shows a part of the results.
# Test: Confirmatory qHTS for Inhibitors of ATXN expression; also: nearly all actives have a fitted effect of over 65% in size;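 as to activity change, negative = inhibition: 0% = DMSO vehicle wells and -100% = medium-only wells without cells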
# Settings: ATXN2-luciferase reporter cells, luminescence, 24 h; series mostly up to 57.5 µM; activity change, negative = inhibition: at the top concentration
# Excerpt: PI: Daniel Scoles Ph.D. University of Utah School of Medicine, Salt Lake City, Utah MLPCN Grant: NS073009 Spinocerebellar ataxia type 2 (SCA2) is a multisystem neurodegenerative disease caused by a dominantly acting mutation leading to expansion of a polyQ domain in the ataxin-2 protein (ATXN2). SCA2 patients develop progressive ataxia and later lose function in other neuronal systems. Prominent parkinsonian signs develop in some patients. Like many neurodegenerative disorders, no symptomatic or disease-modifying treatments are known. The primary objective of the proposed research is to identify compounds inhibiting ATXN2 expression and to test them for efficacy in SCA2 mouse models. We have developed a cell-based assay paired with an in vivo mouse model using identical luciferase expression constructs. This approach takes advantage of an ATXN2-luciferase transgene, with the luciferase gene flanked by the upstream and downstream portions of the ATXN2 gene. Here we describe a 5-7 dose quantitative high thoroughput screen (qHTS) for compounds lowering ATXN2 expression. We screened the NIH Molecular Libraries Small Molecule Repository (MLSMR) and NCGC's mechanistically annotated (MIPE) and drug repurposing (NPC) collections of compounds for lowering expression of an ATXN2-luciferase reporter in HEK-293 cells. The assay is a multiplexed cell viability assay to ensure target reduction in the absence of cytotoxicity. Secondary qHTS assays included a CMV-luciferase reporter expressed in HEK-293 cells as well as a biochemical assay using recombinant luciferase to detect inhibitors of the reporter enzyme. Compounds that inhibit ATXN2 expression but is not cytotoxic were selected for confirmatory and secondary screens.
# PROTOCOL TABLE (as described by Inglese J, Shamu CE and Guy RK. 2007) SEQUENCE No. (e.g., 1, 2, 3, etc.); PARAMETER (e.g., Cells, Incubation, Reagent, etc.); VALUE; DESCRIPTION. 1; Cells; 4 uL; white, solid bottom, 1536-well Greiner assay plate. 2; Incubation; 2 hr; 37 degree C in 5% humidified CO2. 3; Compounds; 23 nL; Kalypsis pintool (Wako USA) equipped with a 1536-well pin head. 4; Incubation; 24 hr; 37 degree C in 5% humidified CO2. 5; Reagent; 1 uL; Gly-Phe-7-Amino-4-trifluoromethylcoumarin. 6; Incubation; 30 min; 37 degree C in 5% humidified CO2. 7; Detection; Fluorescence; ViewLux plate reader (PerkinElmer). 8; Reagent; 3 uL; SteadyGlo luciferase solution (Promega). 9; Incubation; 5 min; room temperature. 10; Detection; Luminescence; ViewLux plate reader (PerkinElmer). NOTES (numbers refer to Sequence numbers above) 1. […] expressing ATXN2-luciferase reporter were suspended in phenol-red free DMEM and dispensed in assay plates using a Multidrop Combi dispenser (Thermo Fisher Scientific). Wells containing medium only were plated on each plate, and values were used to normalize (100% inhibition) in the luciferase and CellTiter-Fluor assays. 2. Assay plates were incubated. Evaporation was prevented by covering assay plates with metal lids containing holes to allow gas diffusion. 3. Compounds were added in a dose response manner with the final concentrations of 57, 11.4, 2.28, 0.46, 0.091, 0.018, 0.0037 uM. Vehicle-only plates, with DMSO being pin-transferred to columns 5-48, were inserted uniformly at the beginning and the end of each library to monitor and record any shifts in assay performance. 5. 125 uM Gly-Phe-7-Amino-4-trifluoromethylcoumarin (MP Biomedicals) working concentration was used at a final concentration of 25 uM. 7. To assess cell viability; the assay plates were read using the ViewLux high-throughput CCD imager (PerkinElmer), wherein single end-point fluorescence measurement was acquired (excitation 405/10; emission 540/25 nm). 8. Detection reagent SteadyGlo Luciferase (Promega) was added to the assay plate. 10. Luminescence is then measured on the ViewLux imager equipped with a clear emission filter using a 2 sec exposure. […]
# Potency is read from the fitted curve at half-maximal effect.
Compound,Potency,"activity change, negative = inhibition"
COc1ccc(CC2C(=O)NC(C)C(=O)N(C)C3C(=O)N(C)C(Cc4ccc(O)c(c4)Oc4ccc(cc4)C3O)C(=O)NC(C)C(=O)NC(C)C(=O)N2C)cc1 (stereo not given),0.316 µM (active),
O=C(CSC1c2ccccc2-c2ccccc21)N/N=C/c1ccccc1O,3.16 µM (active),
CC12CCC(O)CC1CCC1C2CCC2(C)C(C3=CC(=O)OC3)C(O)CC12O (stereo not given),3.16 µM (active),
COc1cccc2c1C(=O)c1c(O)c3c(c(O)c1C2=O)CC(O)(C(C)=NO)CC3OC1CC(N)C(O)C(C)O1 (stereo not given),0.708 µM (active),
C[C@]12CCC3C(CCC4=CC(O)CC[C@@]43/C=N/O)C1(O)CCC2C1=CC(=O)OC1 (stereo not given in full),0.355 µM (active),
Oc1c(Cl)cccc1Cc1cc(Cl)cc(Cl)c1O,15.8 µM (active),
CCCCCCC(=O)N/N=C/c1c(O)n(CCc2ccccc2)c(=O)[nH]c1=O,12.6 µM (active),
CC(C)c1oc(=O)cc2c1[C@@H](O)[C@H]1OC(=O)[C@@]3(C)CC[C@@H](O)[C@@]2(C)C13 (stereo not given in full),3.16 µM (active),
CSCCC(c1nnnn1-c1c(C)cccc1C)N1CCC2(CC1)C(=O)NCN2c1ccccc1 (stereo not given),35.5 µM (active),
COc1cc(C(=O)NN=Cc2ccc(N(CCCl)CCCl)cc2)cc(OC)c1OC,8.91 µM (active),
COC(=O)c1nc(-c2ccc3c(n2)C(=O)C(N)=C(OC)C3=O)c(N)c(-c2ccc(OC)c(OC)c2O)c1C,14.1 µM (active),
CC12CCC(O)CC1CCC1C2CCC2(C)C(C3=CC(=O)OC3)CCC12O (stereo not given),0.398 µM (active),
O=c1[nH]c2ccccc2n1C1CCN(C(c2cc3ccccc3o2)c2nnnn2-c2ccc3c(c2)OCCO3)CC1 (stereo not given),3.16 µM (active),
O=C1NC(=O)N(CCc2ccc(F)cc2)C(=O)/C1=C/C=C/c1ccccc1,7.94 µM (active),
CC(=O)OC1(C)CC(C)C(=O)C(C(O)CC2CC(=O)NC(=O)C2)C1 (stereo not given),0.01 µM (active),
NC(=O)c1c(Br)n(C2OC(CO)C(O)C2O)c2ncnc(N)c12 (stereo not given),1.58 µM (active),
C[C@@H]1O[C@@H](O[C@@H]2C=C3CC[C@@H]4C(CC[C@]5(C)[C@@H](c6ccc(=O)oc6)CC[C@]45O)[C@@]3(C)CC2)[C@H](O)[C@H](O)[C@H]1O (stereo not given in full),0.112 µM (active),
CCC1CN2CCc3cc(OC)c(OC)cc3C2CC1CC1NCCc2c1[nH]c1ccc(O)cc21 (stereo not given),0.0398 µM (active),

Compound,Potency,"activity change, negative = inhibition"
CCCCCCC(=O)N/N=C/c1c(O)n(CCCC)c(=S)[nH]c1=O,15.8 µM (active),
Clc1ccc2[nH]c3c(c2c1)CCNC3,3.16 µM (active),
NC(Cc1ccc(Cl)cc1)c1csc(Nc2ccccn2)n1 (stereo not given),22.4 µM (active),
CC1OC(OC2C(O)CC(OC3C(O)CC(OC4CCC5(C)C(CCC6C5CCC5(C)C(C7=CC(=O)OC7)C(O)CC65O)C4)OC3C)OC2C)CC(O)C1O (stereo not given),0.316 µM (active),
Cc1ccc(N2C(=O)NC(=O)/C(=C\c3cc(C)n(-c4sc5c(c4C#N)CCCC5)c3C)C2=O)cc1,10 µM (active),
CCCCC(=O)N/N=C/c1c(O)n(CCC2=CCCCC2)c(=O)[nH]c1=O,15.8 µM (active),
COc1cc2nc(CN3CC=C(c4ccccc4)CC3)[nH]c(=O)c2cc1OC,0.282 µM (active),
CN1CN(c2ccccc2)C2(CCN(CCCSc3ccccc3NC(=O)/C=C/c3ccccc3)CC2)C1=O,28.2 µM (active),
Cc1ccc(/C=C2\C(=O)NC(=S)N(c3ccccc3F)C2=O)s1,3.16 µM (active),
C[C@H]1CCC[C@@H](O)CCC/C=C/c2cc(O)cc(O)c2C(=O)O1,1.41 µM (active),
CC(C)(C)n1nnnc1C(CCc1ccccc1)N1CCC(n2c(=O)[nH]c3ccccc32)CC1 (stereo not given),28.2 µM (active),
COc1ccc(N=Cc2c(O)n(-c3ccc(C)cc3)c(=O)[nH]c2=O)cc1,,-15.9% (inactive)
C[C@H]1C[C@@H](C)C(=O)[C@@H]([C@H](O)CC2CC(=O)NC(=O)C2)C1,0.178 µM (active),
COc1cc2c(cc1OC)-c1c3c(cc4c1[C@@H](C2)N(C)CC4)OCO3,1.12 µM (active),
O=C(Nc1ccc(OC(=O)N2CCCCC2)cc1)N1CCOCC1,4.47 µM (active),
COc1ccc(CC2NCC(O)C2OC(C)=O)cc1 (stereo not given),0.224 µM (active),
CCC(C)N1C(=O)/C(=C\c2cnc(N(C)C)nc2)C(=O)NC1=S (stereo not given),,-13.2% (inactive)
